Source: PubChem (National Center for Advancing Translational Sciences (NCATS))
Shiga toxin inh = blocks Shiga toxin action in Vero cells | Vero cells, Shiga toxin protein synthesis inhibition reporter | inhibition, % at 38.7 µM | 290,000 compounds, 9.2% hits; in the data active = inhibition mostly above about 28%, no sharp cut-off; inactive = mostly below about 43%; note: 0% is about no effect
NS1 inh = blocks influenza NS1 protein function; Potency, µM (highest dose often 46.1 µM), for inactives: at the top dose activity, positive = more growth; 270,000 compounds, 0.4% hits; calls by dose curve; note: potency is the fitted concentration of half-maximal effect; actives are rising curves; nearly all actives have a fitted effect of over 50% in size
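Growth recovery, yeast-based: influenza A NS1 expressed in S. cerevisiae causes slow growth, and suppressors are detected by OD600. The parent strain without NS1 is used as positive control.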
CHX counter = counter-screen hit for Shiga toxin inhibitors, cycloheximide; cell reporter, cycloheximide protein synthesis inhibition counterscreen; max response, %; 300,000 compounds, 12% hits; in the data active = max response mostly above about 13%, no sharp cut-off; inactive = mostly below about 14%; note: read at 38.3 µM for the half of the compounds with a filed dose; 0% is about no effect
Pf growth 96h = inhibits malaria parasite growth, 96 h; P. falciparum luciferase reporter growth, 96 h; Potency, µM (top dose mostly 28.7 µM), for the others: at the top dose activity change, negative = inhibition, hits mostly inhibitors; 320,000 compounds, 6.9% hits; AID 504834; note: potency is the fitted concentration of half-maximal effect; % is set by controls: 0 for no effect and ±100 for the full control effect
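Plates of compound plus infected erythrocytes (2% hematocrit, 0.05% parasitemia final) incubate 96 hours, 37 C, 5% CO2. Detection reagent added; reduced luminescence from the parasites' luciferase reporter flags inhibition.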
Pf growth 48h = inhibits P. falciparum growth in the first generation, 48 h; P. falciparum luciferase growth in erythrocytes, 48 h; Potency, µM (titrated, usually from 28.7 µM), for the others: top-dose activity change, negative = inhibition, hits mostly inhibitors; AID 504832; 310,000 compounds, 5.9% hits; note: potency is the fitted concentration of half-maximal effect; % is set by controls: 0 for no effect and ±100 for the full control effect
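A one-generation exposure of luciferase-tagged malaria parasites in RPMI 1640/Albumax erythrocyte culture, 37 C and 5% CO2. Inhibition is inferred from decreased luminescence after adding detection reagent.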
Sm TGR inh = inhibitors of Schistosoma mansoni thioredoxin glutathione reductase; purified TGR, DTNB reduction, TNB absorbance 405 nm; Potency, µM (doses to about 114 µM), without a hit: top-dose activity change, negative = inhibition, actives largely listed as inhibitors; 360,000 compounds, 3% hits; AID 485364; note: potency is the fitted concentration of half-maximal effect; % is set by controls: 0 for no effect and ±100 for the full control effect; nearly all actives have a fitted effect of over 60% in size
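Kinetic colorimetric format: TGR-catalysed, NADPH-driven DTNB reduction monitored via TNB absorbance. Enzyme dispensed at 20 nM; compound exposure 15 min at room temperature before reaction start.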
* hit, by the source's call; [ ] = remark or other dose. Shown are actives, neighbours in structure and some others; about 21% of the full set was active somewhere. Unless noted, calls come from the whole dose curve; as a rule, active = well fitted curve in the direction sought with a large enough effect; inconclusive = small, poorly fitted or top-dose-only effect, or another doubt; inactive = no such curve, though single readings can be large; an effect the other way counts as inactive or inconclusive.

Cc1ccc(-n2c(=O)c3ccc(C(=O)NCc4ccco4)cc3n(Cc3ccc(Cl)cc3)c2=O)cc1 was read as Sm TGR inh 7.6%.
For CC1CCCCN1CC(=O)Nc1ccc(N2CCCCCC2)cc1 (configuration not stated) the results were Shiga toxin inh 29.1, NS1 inh 6.5%, CHX counter 31.0, Pf growth 96h 27.0%, Pf growth 48h inconclusive and Sm TGR inh 6.3%[57.1 µM].
For Cc1onc(-c2ccc(Cl)cc2Cl)c1-c1csc(N/N=C/c2ccccc2)n1 the results were Shiga toxin inh -1.4, NS1 inh -4.0%, CHX counter 1.1, Pf growth 96h inconclusive, Pf growth 48h 3.7µM* and Sm TGR inh 13.0%.
`O=C(CSc1nnc(NC(=O)c2ccccc2)s1)NC1CCCC1` gave Shiga toxin inh 43.2, NS1 inh 31.7%, CHX counter 17.2*, Pf growth 96h 41.6%, Pf growth 48h 84.4% and Sm TGR inh 8.2%.
Cc1occc1C(=O)NCc1ccc2c(c1)OCO2 was read as Shiga toxin inh -6.8, NS1 inh 6.8%, CHX counter 3.1, Pf growth 96h 0.0%, Pf growth 48h 4.8% and Sm TGR inh -14.7%.
For Cc1nc2cc(-c3cccc(Cl)c3)nn2c(N2CCN(C(=O)c3ccco3)CC2)c1C the results were Shiga toxin inh 101.9*, NS1 inh -35.5%, CHX counter 27.8*, Pf growth 96h 29.8%, Pf growth 48h 74.8% and Sm TGR inh -10.8%.
Cc1[nH]c2ccccc2c1/C=N/NC(=O)c1cccc([N+](=O)[O-])c1 was read as Shiga toxin inh 1.9, CHX counter 4.7, Pf growth 96h 3.6%, Pf growth 48h 0.0% and Sm TGR inh -6.2%.
`Cc1ccc(-c2nc(CS(=O)CC(=O)NCCc3ccc(Cl)cc3)c(C)o2)cc1` (configuration not stated) gave Sm TGR inh -4.5%.
Screening CCOC(=O)C(NC(=O)c1cccc(Cl)c1)(Nc1sc2c(c1C(N)=O)CCC2)C(F)(F)F (configuration not stated) returned Shiga toxin inh -9.3, NS1 inh 10.8%, CHX counter -3.5, Pf growth 96h inconclusive, Pf growth 48h inconclusive and Sm TGR inh 39.8µM*.
Screening CC(C)Oc1cccc(C(=O)Nc2ccc3oc(-c4cccc(Cl)c4)nc3c2)c1 returned Sm TGR inh 2.9%.
`CC12CCC(=O)N1C(C(=O)Nc1nc3ccc(Cl)cc3s1)CS2` (configuration not stated) gave Pf growth 96h inconclusive, Pf growth 48h 1.7% and Sm TGR inh -1.3%.
`C/C(=N/NC(=O)c1ccc(-c2ccccc2)cc1)c1cccc(O)c1` gave Shiga toxin inh 21.9, NS1 inh 26.8%, CHX counter 7.9, Pf growth 96h 5.86µM*, Pf growth 48h 5.2% and Sm TGR inh 0.0%.
Cc1cc(C(=O)Nc2ccc(Br)cc2)cs1 was read as Shiga toxin inh 83.5*, NS1 inh 2.9%, CHX counter 46.9*, Pf growth 96h inconclusive, Pf growth 48h 204.8% and Sm TGR inh -8.4%.
CCN(CC)C(=O)CSc1nc2cc(OC)c(OC)cc2c(=O)n1Cc1ccc(Cl)cc1 was read as Shiga toxin inh -21.4, NS1 inh 4.6%, CHX counter -5.0, Pf growth 96h inconclusive, Pf growth 48h 11.7µM* and Sm TGR inh -3.0%.
O=[N+]([O-])c1ccc(NN=C2c3ccccc3Cc3ccccc32)c([N+](=O)[O-])c1 was read as NS1 inh -7.9%.
For O=c1oc2ccccc2c2oc3cc(O)c(O)cc3c12 the results were Shiga toxin inh 26.1*, NS1 inh 13.9%, CHX counter 24.5*, Pf growth 96h 70.8%, Pf growth 48h 32.2% and Sm TGR inh 0.0%.
COc1ccccc1Nc1nc(-c2cccnc2)cs1 was read as Shiga toxin inh 36.1*, NS1 inh -53.6%, CHX counter 34.3*, Pf growth 96h -18.0%, Pf growth 48h 22.9% and Sm TGR inh 6.8%.
For Cn1c(=O)[nH]c(=O)c2c1nc(N1CCCC1)n2CC(O)COc1ccccc1 (configuration not stated) the results were Shiga toxin inh 0.8, NS1 inh inconclusive, CHX counter -0.9, Pf growth 96h inconclusive and Sm TGR inh 4.6%.
`CCc1ccc2[nH]c(C(=O)Nc3ccc(C)c(F)c3)cc2c1` gave Shiga toxin inh 38.7*, NS1 inh -5.7%, CHX counter 17.5*, Pf growth 96h inconclusive, Pf growth 48h inconclusive and Sm TGR inh -1.3%.
